According to the supplement of paper PMC6555819:

Experiments:
Test in all cases: PBM binding z-score (relative to random genomic background probes); higher = stronger binding; sequences stand for … in GC…GCGATTGACAGCGTAGAATGAAGG
[1] = system: RARb homodimer (NR concentration 270 nM)
Outline: (§1)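 Regression normalization was applied to scanned fluorescence from custom Agilent 4×180K protein-binding microarrays. Before scanning, arrays were incubated 1 h with ligand-free nuclear receptor dimers, and binding was detected with antibodies against each partner (one per run). Binding z-scores use the random background probes as reference.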

[2] = system: RARg:RXRa (NR concentration 270 nM, RXRa partner concentration 90 nM)
Outline: as §1

[3] = system: RARg homodimer (NR concentration 270 nM)
Outline: as §1

[4] = system: RXRa DBDmut IVT, anti-RXR (DBD mutation: RXRa K156A/R161A, NR concentration 90 nM)
Outline: as §1

[5] = system: RXRa homodimer (NR concentration 180 nM)
Outline: as §1

[6] = system: THRa:RXRa (NR concentration 90 nM, RXRa partner concentration 90 nM)
Outline: as §1

[7] = system: THRa homodimer (NR concentration 90 nM)
Outline: as §1

[8] = system: VDR:RXRa (NR concentration 270 nM, RXRa partner concentration 90 nM)
Outline: as §1

[9] = system: VDR homodimer (NR concentration 270 nM)
Outline: as §1

| Sequence | PBM binding z-score [1] | PBM binding z-score [2] | PBM binding z-score [3] | PBM binding z-score [4] | PBM binding z-score [5] | PBM binding z-score [6] | PBM binding z-score [7] | PBM binding z-score [8] | PBM binding z-score [9] |
| --- | --- | --- | --- | --- | --- | --- | --- | --- | --- |
| CAAACTAGGTCCAGGTCAAAGTCGGTTTGTGCCA | 3.03 | 2.6 | 2.27 | 1.62 | 2.37 | 3.31 | 2.79 | 3.06 | 2.49 |
| ACAGACAGATGATGAAGGTAACTCAGGCTATCAT | 0.176 | 0.199 | 0.513 | -0.152 | 0.225 | 0.742 | 0.192 | 0.0494 | 0.335 |
| CCTATTATTTGACCATAAGGGCAACCGAAGCTCG | 2.16 | 1.05 | 1.21 | 1.06 | 0.762 | 1.83 | 2.31 | 1.28 | 2.19 |
| AGAACGAGGGCAATGAGTTGATAGTACGGGTGGC | 1.2 | 1.3 | 1.61 | 2.24 | 0.933 | 0.88 | -0.483 | 5.53 | 3.56 |
| CCTTGCGGGTCAAGGTTATAGCACGGGTGGTACG | 3.04 | 4.37 | 4.11 | 0.089 | 4.68 | 3 | 0.776 | 2.95 | 1.01 |
| TAGCCTAGGCCATTGGGCCAGTATAGTACGCATC | -0.0575 | -0.137 | 0.339 | -1.16 | -0.506 | -0.321 | -0.972 | -0.626 | -0.404 |
| GCTGACAGGTGAAACGCAGGTAACTCAGGGTGGC | 0.252 | 0.825 | 0.362 | -0.702 | 0.505 | 1.27 | -0.547 | -0.355 | -0.647 |
| CGAACTAGGTCATTGAAAGGACAGTGAATAGTAA | 3.34 | 6.37 | 4.98 | 2.17 | 2.84 | 3.16 | 0.878 | 2.36 | 0.863 |
| CATCCAAGGTCAGCAGGTCAGTGAAAGCGACGTG | 5.04 | 6.2 | 7.09 | 2.7 | 6.07 | 3.89 | 2.76 |  | 2.18 |
| TGAATGAGGTTAACGATCAGGGAACGTGGCGTCG | 0.791 | 1.96 | 1.19 | 0.898 | 2.81 | 2.52 | 0.403 | 1.05 | 0.222 |
| GGAACGAGGGCATTCGAGTTGACAGCATGGCGAT | 0.801 | 1.2 | 1.69 | 3.06 | 0.845 | 3.83 | -0.733 | 3.41 | 2.99 |
| CCTACCGGGCCAAGGTCATTGATCAGTCAAAGCA | 3.48 | 3.89 | 3.32 | 0.804 | 3.5 | 3.58 | 2.77 | 3.22 | 3.08 |
| ATACCAAGGTGCTCGTGAGGTCGTTGATACTAAC | 1.4 | 0.626 | 0.196 | 0.552 | 0.882 | 3.31 | 2.12 | 2.34 | 2.55 |
| TAGCCTTGGTCAGATCGGGCCAGTATACGCTATA | -0.204 | -0.284 | 0.118 | -1.12 | -0.507 | 1.29 | -0.783 | -0.557 | -0.709 |
| CCGATTGGGGCAAGGTTACCATAACGCACAGCCA | 1 | 1.02 | 1.3 | 0.17 | 1.09 | 1.2 | 0.241 | 0.0829 | -0.398 |
| ATCGAAAGGTCGAAGGTGAGTATGCCCACCCGAA | 2.54 | 4.34 | 3.76 | 1.32 | 5.13 | 2.04 | -0.289 | 2.68 | 0.413 |
| CAAACGAGGGCATGAGTTGATAGCAAATGCCGAT | 0.782 | 1.53 | 1.79 | 2.13 | 1.29 | 1.56 | -0.234 |  | 1.62 |
